According to the OligoGym collection:

Target: CCL13
Experiment: pooled miR-30 sensor sort-seq; sequence = guide strand
Settings: shRNA
Further: reference of the scale not given here.

Row | Sequence | sensor-assay potency score (higher = more potent)
1 | AAGGAGATCTTCTTACTGCTAA | -0.229
2 | TAAATGTGAAGCAGCAAGTAGA | -1.06
3 | ATTCTGGACCCACTTCTCCTTT | -1.22

Target: CCL23
Experiment: as above
Settings: shRNA

Row | Sequence | sensor-assay potency score (higher = more potent)
4 | TCTGCATCTTTTGTGACCCGGG | -0.271
5 | TAGTAGCATGGAATCTGTCCAG | -0.782
6 | TCTGTCTCTGCATCTTTTGTGA | -0.455
7 | TCCAAGGGCAGTAACAAGCATG | -1.61
8 | AGTAGCATGGAATCTGTCCAGA | -1.79
9 | TTGGAGCACTCGCTGTTCGTTT | -0.72
10 | TTTGACATCATGAACTCTGTCT | 0.483
11 | TGAACTTGCTTATCACTGGGGT | 0.574
12 | TGAACTCTGTCTCTGCATCTTT | -0.137
13 | TTCAAAGTAACTCTCCAGGAGT | -0.524
14 | TCATGAACTCTGTCTCTGCATC | -0.664
15 | TCTCACGCAAACCTGAACTTGC | -0.191

Target: CCL26
Experiment: as above
Settings: shRNA

Row | Sequence | sensor-assay potency score (higher = more potent)
16 | TTGTGGCTGTATTGGAAGCAGC | -1.27
17 | TTGGTAGTGAATATCACAGCCC | -0.403
18 | TTCTTGCCTCTTTTGGTAGTGA | -0.89
19 | TATTGGAAGCAGCAGGTCTTGG | -1.48
20 | TTGGATATGTCACTCCCACGTG | -0.51
21 | TAGCTTCGCACCCAGGTCCAGG | -1.45
22 | TGGATGGGTACAGACTTTCTTG | -1.49
23 | TCTTTTGGTAGTGAATATCACA | -1.4
24 | TTTTGGTAGTGAATATCACAGC | -0.793
25 | TAGTGAATATCACAGCCCGCTG | -1.27

Target: CCL28
Experiment: as above
Settings: shRNA

Row | Sequence | sensor-assay potency score (higher = more potent)
26 | TGCACTTTCATCCACTGCTTAA | -1.51
27 | TTCTTCTGCGCTTGACATGAAG | -1.32
28 | TTGCCATGGTGTTTCTTCCTGT | -0.322
29 | TTGCACTTTCATCCACTGCTTA | -0.197
30 | TTAACAGTATGGTTGTGCGGGC | -0.737
31 | TTTTCTTGGCAGCTTGCACTTT | -0.496
32 | TTTCTTGGCAGCTTGCACTTTC | 0.0736
33 | ACACATATTCACTCTTTCCAGG | -1.19
34 | TGATGTGAAACCTCCGTGCAAC | -1.14
35 | AATATGATGTGAAACCTCCGTG | 0.282
36 | ATATGATGTGAAACCTCCGTGC | -0.448
37 | TCCTGTGGCAAACATTTCCTTT | -1.54

Target: CCNA1
Experiment: as above
Settings: shRNA

Row | Sequence | sensor-assay potency score (higher = more potent)
38 | TAATTGCTTGCTGAGGTCGATG | -1.07
39 | TTAGCCAGGTTCTCAGTCCTGA | -0.236
40 | TGAGTATCTGACAAGCATCGGG | 0.0337
